In PubChem BioAssay (NCATS) one finds Potency data, which are given here for 13 compounds.

Inconclusive results are not listed. The source made the active and inactive calls. Calls come from the whole dose curve; as a rule, active = well fitted inhibition curve with a large enough effect; inconclusive = small, poorly fitted or top-dose-only effect; inactive = flat fitted curve, though single readings scatter.

Common to all, as to assay: qHTS profiling for inhibitors of Plasmodium falciparum proliferation (AID 504749); note: nearly all actives have a fitted effect of over 60% in size
Common to all, as to conditions: P. falciparum in erythrocytes, SYBR Green DNA, 72 h; series mostly up to 28.7 µM
On the technique in general: Quantitative high-throughput screening tests each substance at several concentrations.

One experiment concerns CP297. In a few lines:
(§1)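 SYBR Green fluorescence (ex 485 nm, em 535 nm) reports parasite DNA after 72 h compound exposure of infected red cells at 0.3% parasitemia, 2.5% hematocrit; signal normalized to 0.29 uM artemisinin and vehicle wells.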

Another experiment relates to CP305. In a few lines:
as §1

The next experiment concerns CP315. The gist of the method: as §1
The next experiment deals with CP335. The gist of the method: as §1
For another experiment, the system named is DFO2036. In a few lines: as §1
Another experiment relates to Dd2. In a few lines:
as §1

For a further experiment, the system named is ECU. The gist of the method: as §1
A further experiment deals with FAB9. The gist of the method:
as §1

For the next experiment, the system named is HB3. The gist of the method: as §1
In another experiment the test system is JCK. The gist of the method: as §1
In the next experiment the test system is N140. The gist of the method:
as §1

A further experiment deals with P93_24. The gist of the method:
as §1

For the next experiment, the system named is P94_40. The gist of the method: as §1
Another experiment has as its system CP325. In a few lines:
as §1

In a further experiment the test system is CP329. In a few lines:
as §1

The subject of another experiment is DIV14. In a few lines:
as §1

The next experiment concerns DIV17. In a few lines: as §1
In another experiment the test system is DIV30. In a few lines: as §1
The test system of another experiment is GB4. The gist of the method: as §1
A further experiment concerns ICS. In a few lines: as §1
Potency is the fitted concentration of half-maximal effect.

On to `C#C[C@]1(O)CC[C@@H]2[C@H]3CCC4=CC(=O)CC[C@H]4[C@H]3C(=C)C[C@@]21CC`, for which the Potency with CP297 is 0.536 µM (active); in the experiment on CP305, 0.426 µM (active); in the experiment with CP315, 0.478 µM (active). Moreover, the Potency result in the experiment on CP335, in the experiment with DFO2036, in the experiment with Dd2, with ECU, with FAB9 and with HB3 was “inactive” in each case. In addition, the Potency result with JCK, in the experiment on N140, with P93_24 and in the experiment on P94_40 was “inactive” throughout.

On to `C=CC[C@@H]1/C=C(\C)C[C@H](C)C[C@H](OC)[C@H]2O[C@@](O)(C(=O)C(=O)N3CCCC[C@H]3C(=O)O[C@H](/C(C)=C/[C@@H]3CC[C@@H](O)[C@H](OC)C3)[C@H](C)[C@@H](O)CC1=O)[C@H](C)C[C@@H]2OC`, for which the Potency in the experiment on CP297 was 1.9 µM (active); with CP315, 6.75 µM (active); in the experiment on CP325, 4.26 µM (active); in the experiment with CP329 it was 4.26 µM (active); in the experiment with DFO2036 it was 1 µM (active); in the experiment with DIV14 it was 1.69 µM (active). The Potency was 1.69 µM (active) in the experiment with DIV17; 0.849 µM (active) in the experiment with DIV30; 0.112 µM (active) with Dd2; 1.26 µM (active) in the experiment on ECU; 2 µM (active) in the experiment with FAB9; 3.79 µM (active) in the experiment on GB4. Further, the Potency with HB3 was 1 µM (active); in the experiment with ICS, 0.447 µM (active); with JCK it was 3.98 µM (active); in the experiment on N140, 0.891 µM (active); in the experiment with P93_24, 2 µM (active); in the experiment on P94_40 it was 2 µM (active).

Regarding `CC(C)(C)CC(C)(C)c1ccc(OCCO)cc1`, the Potency result in the experiment on CP297, in the experiment with CP305, in the experiment on CP325, with CP329, in the experiment with CP335 and in the experiment on DFO2036 was “inactive” in each case. The Potency result with DIV14, in the experiment on DIV17, in the experiment with DIV30, with Dd2, in the experiment on ECU and with FAB9 was “inactive” throughout. Besides, the Potency result with GB4, with HB3, in the experiment with ICS, in the experiment on JCK, in the experiment with P93_24 and with P94_40 was “inactive” each time.

For `Cc1cc(-c2ccc(N=Nc3c(S(=O)(=O)O)cc4cc(S(=O)(=O)O)cc(N)c4c3O)c(C)c2)ccc1N=Nc1c(S(=O)(=O)O)cc2cc(S(=O)(=O)O)cc(N)c2c1O`, the Potency result in the experiment on CP297, in the experiment with CP305, in the experiment with CP315, in the experiment on CP325, in the experiment with CP329 and with DFO2036 was “inactive” in each case. The Potency entry with DIV30, with Dd2, with ECU, in the experiment with FAB9, with GB4 and with HB3 was “inactive” each time. Moreover, the Potency result with JCK was “inactive”.

For `CN(C)C=Nc1c(I)cc(I)c(CCC(=O)O)c1I`, the Potency result in the experiment on CP305, in the experiment with CP315, with CP325, in the experiment on CP329, in the experiment on CP335 and in the experiment with DFO2036 was “inactive” in each case. Also, the Potency result in the experiment on DIV14, in the experiment on DIV17, in the experiment with DIV30, in the experiment with Dd2, with ECU and in the experiment with FAB9 was “inactive” throughout. Further, the Potency entry in the experiment on GB4, with HB3, in the experiment on ICS, in the experiment with JCK, in the experiment with N140 and in the experiment with P93_24 was “inactive” each time. The Potency result with P94_40 is “inactive”.

For the compound `O=C(O)CCCC/C=C(\c1ccccc1)c1cccnc1`, the Potency entry with CP305, with CP315, with CP325, with CP329, in the experiment with CP335 and with DFO2036 was “inactive” in each case. Besides, the Potency entry in the experiment with DIV14, in the experiment with DIV17, in the experiment with DIV30, in the experiment on Dd2, with ECU and in the experiment on FAB9 was “inactive” in each case. Besides, the Potency result with GB4, with HB3, in the experiment on ICS, with JCK, in the experiment on N140 and in the experiment with P93_24 was “inactive” throughout. Besides, the Potency entry with P94_40 was “inactive”.

With `CC(=O)Nc1ccc(NC(=S)NC(=O)c2ccc(C(C)(C)C)cc2)cc1`, the Potency entry in the experiment with CP297, with CP305, in the experiment with CP315, in the experiment on CP325, in the experiment on CP329 and in the experiment with DFO2036 was “inactive” in each case. In addition, the Potency result with DIV17, in the experiment on DIV30, with ECU, in the experiment on FAB9, with GB4 and in the experiment with HB3 was “inactive” throughout. The Potency result in the experiment on JCK, with N140, in the experiment on P93_24 and with P94_40 was “inactive” throughout. The Potency with ICS was 12.6 µM (active).

For the compound `O=C(O)/C=C/C(=O)Nc1ccc(S(=O)(=O)Nc2nccs2)cc1`, the Potency entry in the experiment with CP305, with CP315, in the experiment on CP325, with CP329, in the experiment with CP335 and in the experiment with DFO2036 was “inactive” each time. The Potency entry in the experiment with DIV14, in the experiment on DIV17, in the experiment with DIV30, in the experiment on Dd2, with ECU and in the experiment with FAB9 was “inactive” throughout. The Potency result with GB4, in the experiment with HB3, in the experiment with ICS, in the experiment on JCK, in the experiment on N140 and in the experiment with P93_24 was “inactive” throughout. In addition, the Potency entry in the experiment with P94_40 was “inactive”.

For `C=C1C(CCl)(CCl)C2(Cl)C(Cl)C(Cl)C1(Cl)C2(Cl)Cl` (stereo unspecified), the Potency in the experiment with CP297 is 3.79 µM (active); in the experiment with CP305, 3.79 µM (active); in the experiment with CP325, 3.79 µM (active); in the experiment with CP329, 6.75 µM (active); with CP335, 3.01 µM (active); in the experiment with DFO2036 it was 2 µM (active). Further, the Potency was 1.69 µM (active) in the experiment on DIV14; 1.9 µM (active) in the experiment on DIV17; 1.69 µM (active) in the experiment on DIV30; 2.24 µM (active) in the experiment with Dd2; 2 µM (active) in the experiment with ECU; 3.55 µM (active) in the experiment with FAB9. The Potency in the experiment on GB4 was 2.13 µM (active); in the experiment with HB3 it was 2.51 µM (active); in the experiment on ICS, 0.355 µM (active); in the experiment on JCK, 10 µM (active); with N140, 2 µM (active); with P93_24, 2 µM (active). Besides, in the experiment with P94_40, the Potency was 2.51 µM (active).

As to `CNC(=O)c1c(I)c(C(=O)NCC(=O)Nc2c(I)c(C(=O)O)c(I)c(C(=O)NCCO)c2I)c(I)c(N(C)C(C)=O)c1I`, the Potency result in the experiment with CP297, in the experiment with CP305, in the experiment with CP325, with CP329, in the experiment with CP335 and in the experiment on DFO2036 was “inactive” in each case. Further, the Potency result in the experiment with DIV14, in the experiment with DIV17, in the experiment on DIV30, in the experiment on Dd2, in the experiment on ECU and with FAB9 was “inactive” each time. Further, the Potency result in the experiment with GB4, in the experiment on HB3, in the experiment on ICS, in the experiment with JCK, with N140 and with P93_24 was “inactive” in each case. Besides, the Potency result with P94_40 was “inactive”.

Take `CC1CCC(NC(=O)N(CCCl)N=O)CC1` (stereo unspecified): the Potency entry in the experiment on CP297, in the experiment with CP305, in the experiment on CP315, with CP325, in the experiment on CP329 and in the experiment with DFO2036 was “inactive” each time. Besides, the Potency entry in the experiment on DIV17, in the experiment with DIV30, in the experiment with ECU, with FAB9, in the experiment with HB3 and with ICS was “inactive” throughout. Besides, the Potency result in the experiment on JCK, in the experiment with N140, with P93_24 and in the experiment on P94_40 was “inactive” throughout.

Turning to `CCCc1nc(C(C)(C)O)c(C(=O)OCc2oc(=O)oc2C)n1Cc1ccc(-c2ccccc2-c2nn[nH]n2)cc1`, the Potency entry in the experiment on CP297, in the experiment with CP305, in the experiment on CP315, in the experiment with CP325, in the experiment with CP329 and in the experiment on DFO2036 was “inactive” each time. The Potency result in the experiment with DIV14, with DIV30, in the experiment with Dd2, with ECU, with FAB9 and with GB4 was “inactive” throughout. The Potency entry in the experiment with HB3, with JCK, in the experiment with N140, in the experiment with P93_24 and in the experiment with P94_40 was “inactive” throughout.

With `CCc1ccc(S(=O)(=O)O)cc1`, the Potency result in the experiment with CP305, in the experiment with CP315, in the experiment on CP325, in the experiment on CP329, in the experiment on CP335 and in the experiment on DFO2036 was “inactive” throughout. Further, the Potency entry with DIV14, in the experiment with DIV17, in the experiment on DIV30, with Dd2, in the experiment on ECU and in the experiment with FAB9 was “inactive” each time. For the same compound, the Potency entry with GB4, with HB3, in the experiment with ICS, in the experiment with JCK, in the experiment on N140 and with P93_24 was “inactive” in each case. Moreover, the Potency result in the experiment with P94_40 was “inactive”.
